The values below come from PubChem BioAssay (NCI).

This is part of a sample that, as a whole, favours compounds with a hit. Of some 83,000 tested, about 20% had one in any assay.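 Plates (96-well) were seeded with cells, treated with compound at one concentration, and incubated for 48 hours before percent growth was determined.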 Values without a mark were called inactive. The source made the active and inactive calls.

The test system of the experiment is BT-549 breast. As to the kind of experiment: NCI-60 one-dose screen, 48 h (100 = growth as untreated, 0 = no growth, -100 = all killed). As to conditions: 10 µM unless noted. On the procedure:
Growth inhibition of the BT-549 human tumor cell line is measured as a screen for anti-cancer activity. Cells are grown in 96 well plates and exposed to the test compound for 48 hours. Compounds are tested at a single concentration, which is 10^-5 M for most compounds. The reported endpoint is percent growth (GI% or GIPRCNT), where numbers from 0 - 100% represent growth inhibition, and numbers from -100% - 0 represent cell death. For example, a value of 40 represents 60% growth inhibition. A value of 0 means no net growth occurred over the course of the experiment. A value of -40 indicates 40% of cells at the beginning of the experiment died by the end of the experiment. A value of -100 means all cells are dead at the end of the experiment.
NCI-60 Human Tumor Cell Lines Screen was performed using the standard one-dose NCI protocol, which is described in more detail at https://dtp.cancer.gov/discovery_development/nci-60/default.htm.
Compounds with GIPRCNT values below 10 were considered active. Activity score was based on GIPRCNT using the following formula: […]
Score is 0 for GIPRCNT values of 100 or above, 50 for GIPRCNT values of 0, and 100 for GIPRCNT values of -100.
For `CCOC(=O)c1c(-c2ccc(Cl)cc2)c(C#N)c2c(C#N)c(N)nn2c1N`, the growth is 68.5%.

On to `Cc1nn(-c2ccccc2)c(N2CCCCC2)c1/C=N/NC(=O)Cn1c(=O)sc2ccccc21`, for which the growth was 79.9%.

In the case of `COc1ccc2cc(-c3cnc4nonc4n3)ccc2c1`, the growth is 56.3%.

As for `O=C(Cn1nnc2ccccc21)Nc1ccc(-c2nc3ccccc3s2)cc1`, the growth was 86.5%.

In the case of `CCN(C(=O)N1CCN(c2cc3c(cc2F)c(=O)c(C(=O)O)cn3C2CC2)CC1)c1nc(-c2ccc(C)cc2)cs1`, the growth was -11.3% (active).

Take `CC(CN)[C@@H]1CC[C@]2(CO)CC[C@]3(C)[C@H](CC[C@@H]4[C@@]5(C)CCC(N)C(C)(C)[C@@H]5CC[C@]43C)[C@@H]12` (stereo not given in full): the growth was 44.9%.

Consider `COc1ccc(-c2cc(-c3ccc(OC)cc3)nc(NCCCNc3ccnc4cc(Cl)ccc34)n2)cc1`, for which the growth is 81.2%.

As for `N=C(N)c1ccc(-c2ccc(-c3ccc(Cl)cc3Cl)s2)cc1F`, the growth was 84.8%.

Consider `COC(=O)C1=C(C(=O)Nc2cccnc2)C2OC1(C(Cc1ccccc1)Oc1ccccc1)C1OC21` (stereo not given), for which the growth is 61.5%.

Turning to `O=C(OC[C@@H]1CO1)c1cccc2c(=O)c3ccccc3[nH]c12`, the growth was -31.6% (active).

With `COc1ccc(C(c2cc(OC)c(OC)c(OC)c2)N2CCCC2)cc1` (stereo not given), the growth is 81.6%.

For the compound `O=C(Nc1cccc(NC(=O)C2CCCCC2)c1)c1ccccn1`, the growth is 102%.

Take `CN1CCN(C(=O)c2cc(-c3ccc4ncnc(N5CCc6cc(F)c(Cl)cc65)c4c3)cnc2N)CC1`: the growth was -20.4% (active).

Regarding `O=C(CCCCl)NNc1nccc(Nc2ccc(S(=O)(=O)Nc3ccncc3)cc2)n1`, the growth is 120%.

As for `CCN(CC)c1ccc(/C=N/NC(=O)c2ccc(Nc3ccnc(C(F)(F)F)c3)cc2)c(O)c1`, the growth is -2.72% (active).

As to `O=C1/C(=C/c2cccc([N+](=O)[O-])c2)COc2ccc(O)cc21`, the growth is 63.3%.

Consider `CCCCCCCCCCCCCCCCOC(=O)c1c(C)[nH]c(/C=C2\N=C(c3ccc[nH]3)C=C2OC)c1C`, for which the growth is 55.1%.

With `COc1ccccc1NC(=O)c1ccc(/C=C/C(=O)c2nccn2C)cc1`, the growth was -63.5% (active).

Turning to `CCn1cc(C(=O)NN=C2CCCCCC2)c(=O)c2ccc(C)nc21`, the growth is 83%.

For the compound `Cn1cc(-c2nonc2-c2c[nH]c3ccc(F)cc23)c2cc(Br)ccc21`, the growth was 65.9%.

Consider `CCN(CC)CCOc1ccc(Nc2ncc3cc(-c4ccc(O)cc4)c(=O)n(C)c3n2)cc1`, for which the growth was 30.1%.

On to `CN(C)c1ccc(C(=NO)c2ccc(N(C)C)cc2)cc1`, for which the growth was 53.4%.

For the compound `O=C(N/N=C/c1ccc(O)cc1O)c1ccc(Nc2ccnc(C(F)(F)F)c2)cc1`, the growth was 41.5%.

Turning to `Cc1cc2oc(=O)cc(CP(=O)(O)O)c2cc1O`, the growth was 105%.

Regarding `C=C(C)[C@@H]1CC[C@]2(CO)CC[C@]3(C)[C@H](CC[C@@H]4[C@@]5(C)CCC(NCCc6ccc(O)cc6)C(C)(C)[C@@H]5CC[C@]43C)[C@@H]12` (stereo not given in full), the growth was 33.9%.

As to `COc1cc(/C=C\c2cc(/C=C\c3ccc(O)c(OC)c3)n(C(=O)CNc3ccc(Cl)cc3)n2)ccc1O`, the growth was 24.3%.

`CN(C)c1ccc(/C=C2/C=C(c3ccccc3)OC2=O)cc1`: the growth was 98.6%.

For the compound `COc1cc(C(=O)c2c(-c3ccccc3)oc3c(OC)cccc23)cc(OC)c1O`, the growth is 11.7%.

Take `COc1ccc(C2C(C#N)=C(N)Oc3c2sc2c(Br)cccc32)cc1` (stereo not given): the growth was 34.4%.

Regarding `C=CCOC(=O)C1=C(C)NC(=O)NC1c1c(Cl)n(C)c2ccccc12` (stereo not given), the growth is 99.1%.

As for `Nc1ccc([N+](=O)[O-])cc1N=C/C=C/c1ccccc1`, the growth is 55%.

As for `Nc1c(C(=O)Nc2cccc3ncccc23)sc2nc3c(cc12)C(=O)CCC3`, the growth was 55.2%.

Turning to `NC(CSC(c1ccccc1)(c1ccccc1)c1ccc2c(c1)OCO2)C(=O)O` (stereo not given), the growth is 22.7%.

Regarding `COC(=O)c1ccc2c(c1)c1c(C)c3ccncc3c(C)c1n2C`, the growth is 43.5%.

For the compound `CCCCNC1=C(OCC)C(=O)c2ccccc2C1=O`, the growth is 76.5%.

On to `O=C(c1ccc(Cl)cc1Cl)N1c2ccccc2Sc2ccccc21`, for which the growth is 54.6%.

Take `CCC(C)Nc1ccc(NC(C)CC)cc1` (stereo not given): the growth was 85.4%.

Regarding `O=C(Cn1cc(CN2C(=O)c3ccccc3S2(=O)=O)nn1)Nc1cccc(Cl)c1`, the growth was 133%.

`COc1ccc(-c2cn(-c3ccc(Cl)cc3)c(SCC(=O)c3ccc([N+](=O)[O-])cc3)n2)cc1`: the growth was 89.7%.

`CN1CCN(CCOc2ccc(-c3cnc4c(-c5ccc(C(F)(F)F)cc5)cnn4c3)cc2)CC1`: the growth was 47.8%.
